# MITF inh – MITF inhibitors, primary screen, biochemical, AlphaScreen, human; inhibition, % at 2.6 µM; AlphaScreen MITF homodimerization, bead proximity signal; AID 1259374, 2018; 0.91% of 650,000 active; Microphthalmia-associated transcription factor (Homo sapiens), O75030; in the data active = inhibition above about 50%;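 also: 0% = vehicle wells with protein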
# GPR151 activ – activators of human GPR151, primary screen, cell-based, PathHunter beta-arrestin, luminescence | activation, % at 11.2 µM | G-protein coupled receptor 151 (Homo sapiens), Q8TDV0 | PathHunter beta-arrestin GPR151 cells | 1% of 650,000 active; in the data active = activation above about 4.9%;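 also: 0% = median of compound wells and 100% = cells with positive control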
# Target sequence (Q8TDV0 whole entry, looked up): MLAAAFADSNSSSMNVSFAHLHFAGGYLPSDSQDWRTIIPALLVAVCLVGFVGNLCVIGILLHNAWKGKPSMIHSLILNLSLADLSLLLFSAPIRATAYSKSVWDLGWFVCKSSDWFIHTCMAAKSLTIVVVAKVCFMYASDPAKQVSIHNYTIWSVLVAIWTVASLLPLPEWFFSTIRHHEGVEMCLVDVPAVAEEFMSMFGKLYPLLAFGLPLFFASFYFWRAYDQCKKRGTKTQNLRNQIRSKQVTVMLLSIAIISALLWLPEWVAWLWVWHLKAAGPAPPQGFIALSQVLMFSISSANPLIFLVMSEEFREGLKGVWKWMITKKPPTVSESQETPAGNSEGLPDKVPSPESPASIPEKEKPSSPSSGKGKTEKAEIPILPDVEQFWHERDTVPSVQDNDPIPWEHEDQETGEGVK
# FBW7 act – FBW7 E3 ligase activators, primary screen, biochemical, AlphaScreen, human. AlphaScreen FBW7–phospho-cyclin E peptide binding, activator screen. normalized activity (activation), % at 26.1 µM. 0.13% of 650,000 active. AID 1259310, 2017. F-box/WD repeat-containing protein 7 (Homo sapiens), Q969H0; in the data active = normalized activity above about 1.9%;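 also: purified mutant Fbw7 with reduced substrate affinity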
# TEAD-YAP block – TEAD-YAP interaction inhibition, primary screen, TEAD-YAP interaction inhibitor project, luminescence, HEK-TIYL cells | inhibition, % at 9.12 µM | 1.4% of 640,000 active | AID 1259422, 2018 | TEAD-Gal4/YAP UAS-luciferase luminescence; in the data active = inhibition above about 32%;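 also: 0% = median of test compound wells and 100% = reference inhibitor wells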
# MITF confirm – MITF inhibitors, retest of hits, confirmation, biochemical, AlphaScreen, triplicate. shares compounds with MITF inh. AlphaScreen MITF homodimerization, biotin/His-MITF beads. inhibition, % at 2.6 µM. 16% of 4,700 active;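 active = inhibition above a cutoff derived from the DMSO control wells, cut at about 28% in these data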;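 also: 0% = MITF dimer wells with DMSO only; inhibitors lower the bead chemiluminescence by keeping MITF from dimerizing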
# AS interf DR – AlphaScreen optical interference compounds, dose response, counter-screen, biochemical, HTS | shares compounds with MITF inh | IC50, µM | 6% of 480 active | AlphaScreen optical interference counterscreen, cell-free | AID 1259373, 2018; call rule not given here
# AS interf ctr – AlphaScreen optical interference compounds, counter-screen for MITF inhibitor project, biochemical, triplicate; shares compounds with MITF inh; LysRS AlphaScreen counterscreen, signal interference; inhibition, % at 2.6 µM; 7.6% of 4,700 active;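 active = inhibition above a cutoff derived from the DMSO control wells, cut at about 30% in these data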
# Numbers without * were called inactive; . = no result shown. Sampled rows, rich in hits. Any-hit rate of the full collection: about 3.4%.
SMILES,MITF inh,GPR151 activ,FBW7 act,TEAD-YAP block,MITF confirm,AS interf ctr,others
Cc1nn(C)c(C)c1-c1cc(NC2CC2)nc(N)n1,-6,1,0,-7,.,.,
CNCCCOc1ccc(C(C)(C)c2ccccc2)cc1,47,0,0,-4,.,.,
CS(=O)(=O)N1CCN(c2ccc(-c3ccccn3)nn2)CC1,87*,-3,-1,-25,107*,101*,
COc1ccc(OC)c(CN2CCN(Cc3cccn3C)CC2)c1,63*,5,0,0,1,8,
COc1ccc(OC)c(/C=N\NC(=O)CNc2ccccc2C)c1,63*,-1,0,14,-1,0,
CC1(C(=O)N/N=C/c2cccnc2)CC1(Cl)Cl (centres undefined),60*,0,0,6,-19,0,
Cc1cn2c(=O)c(C(=O)Nc3ccc(Br)cc3F)cnc2s1,8,1,0,-12,.,.,
O=[N+]([O-])c1ccccc1S(=O)(=O)N1CCN(Cc2cccs2)CC1,55*,1,0,-4,9,13,
CS(=O)(=O)N(CC(=O)N1CCOCC1)c1ccc(Oc2ccccc2)cc1,2,1,0,-5,.,.,
COc1cc([N+](=O)[O-])ccc1-c1ccc(C(=O)Nc2cc(Cl)cc(Cl)c2)o1,-4,-1,0,4,.,.,
CCOc1c(OC)cccc1C1C(C(=O)Nc2ccccc2)=C(C)Nc2ncnn21 (centres undefined),-16,1,0,12,.,.,
CC(C)CCNC(=O)CN(C(=O)CCC(=O)Nc1ccccn1)C1CCCC1,-1,1,0,30,.,.,
O=c1ccc(-c2ccc3cnc(Nc4ccc(-n5cnc(N6CCOCC6)n5)cc4)nc3c2)c[nH]1,60*,-1,1,-13,5,-2,
COc1ccc(-c2ncc(C)c(NCCN(C(C)C)C(C)C)n2)cn1,6,0,0,13,.,.,
CNc1ccccc1C(=O)OCC(=O)c1ccc(C)c(C)c1,-3,1,0,-38,.,.,
COc1ccc(NC(=O)CCC(=O)OCC(=O)c2ccc(Cl)c(Cl)c2)cc1,62*,1,0,13,14,16,
COc1cc(C)ccc1OCCOCCN1CC(C)OC(C)C1 (centres undefined),57*,1,0,4,4,16,
CCc1cc(OCCN2CCNCC2)ccc1Cl,29,2,0,-3,.,.,
COc1ccc(C)cc1S(=O)(=O)N(C)CC(=O)Nc1ccc(Oc2ccccc2)cc1,0,2,0,2,.,.,
CC1CN(Cc2ccc(F)cc2F)CC(C)O1 (centres undefined),65*,0,0,-3,0,9,
O=C(CN1C(=O)c2ccccc2C1=O)NC1CCCCC1,53*,1,0,-1,-2,4,
Cc1ccc(NCc2ccccn2)c(Br)c1,59*,-1,1,-58,10,16,
Cc1ccc(S(=O)(=O)N2CCN(C3CCCCC3)CC2)cc1,30,1,0,-7,.,.,
Clc1ccccc1-c1nc(N2CCCC2)c2ccccc2n1,11,0,1,6,.,.,
CCOc1ccccc1CN1CCC(N2CCC(C)CC2)CC1,70*,-1,0,0,16,17,
SMILES,MITF inh,GPR151 activ,FBW7 act,TEAD-YAP block,MITF confirm,AS interf ctr,others
CN(C)C(CNCC(=O)NC(=O)Nc1ccc2c(c1)OCCO2)c1ccccc1 (centres undefined),79*,0,0,55*,3,2,
c1ccc(CCCN2CCN(C3CCN(Cc4ccccc4)CC3)CC2)cc1,-5,0,0,-8,.,.,
Cc1ccccc1OCC(=O)Nc1cccc(NC(=O)COc2ccccc2C)n1,13,0,0,-4,.,.,
O=P(O)(O)C(Sc1ccc(Cl)cc1)P(=O)(O)O,96*,2,0,.,106*,-8,AS interf DR=>6.5
COc1ccc(CN2CCN(C(=O)c3ccccc3)CC2)cc1,38,-1,0,1,.,.,
O=C1C2C(C(=O)N1c1ccc(Br)cc1)N1CCCN1C2c1ccc(F)cc1 (centres undefined),65*,2,0,8,5,9,
CN(C)[C@@H]1C(=O)C(C(=O)NCN2CCCC2)=C(O)[C@@]2(O)C(=O)C3=C(O)c4c(O)cccc4[C@@](C)(O)C3CC12 (some centres undefined),72*,1,0,-3,78*,8,AS interf DR=>6.5
c1ccc(CCCN2CCN(Cc3cccnc3)CC2)cc1,83*,-2,0,-2,19,19,
Cc1nc2cc(C(=O)NC3CCCC3)ccc2n1-c1ccc(C(C)C)cc1,19,-1,1,4,.,.,
CCN(CC)CC(O)CN1CCN(C(=O)c2ccccc2)CC1 (centres undefined),52*,-2,0,-6,11,10,
CCC(C)N1CCN(C(=O)c2cc(OC)c(OC)c(OC)c2)CC1 (centres undefined),51*,-1,0,-4,-9,0,
CN(C)C(=O)Cn1nc(C(=O)N2CCOCC2)cc1-c1cccs1,12,1,0,4,.,.,
O=C(CNC(c1ccccc1)c1ccccc1)NNC(=O)c1ccccc1Br,63*,0,0,1,9,17,
COc1ccc2c(c1)CC(C(=O)Nc1ccc(-c3cn[nH]c3)cc1OCCC(C)C)CO2 (centres undefined),-4,0,0,-6,.,.,
OC1CCC(Nc2nc(NCc3ccccc3)c3ncn(-c4ccccc4)c3n2)CC1 (centres undefined),-2,1,0,-40,.,.,
O=C(c1cccnc1)N1CCN(Cc2ccc(F)cc2)CC1,79*,1,0,3,7,4,
CCCN(C(=O)c1ccccc1)c1c(C)n(C)n(-c2ccccc2)c1=O,-19,-1,0,-15,.,.,
Oc1ccc(N2CCN(CC(O)COCc3ccccc3Cl)CC2)cc1 (centres undefined),56*,0,0,-3,6,23,
FC(F)(F)c1cccc(CNc2cc(-c3csc4ccccc34)ncn2)c1,62*,3,0,-3,-3,0,
CC(C)N(CCNc1nc(NC2CCN(Cc3ccccc3)CC2)nc2c1ncn2C1CCCCC1)C(C)C,58*,-2,0,5,-1,11,
O=c1[nH]cc(S(=O)(=O)O)c2ccccc12,65*,1,1,1,-4,1,
COc1cc(OC)cc(C(=O)Nc2cc(C(=O)N(C)Cc3ccccc3)ccc2N2CC3CC(C2)c2cccc(=O)n2C3)c1 (centres undefined),-4,0,0,0,.,.,
CCOC(=O)C1=CN(Cc2ccc(OC)cc2)C=C(C(=O)OCC)C1c1ccccc1OC,2,1,0,-3,.,.,
O=C(Nc1ccc(OC(F)(F)F)cc1)c1nn2c(C(F)(F)F)cc(-c3cc(Br)cs3)nc2c1Br,0,1,0,-7,.,.,
O=C(/C=C/c1ccco1)NCCCCCCNC(=O)/C=C/c1ccco1,55*,0,0,-28,69*,7,AS interf DR=>6.5
O=C(Cc1ccccc1)Nc1nnc(-c2ccc(F)cc2Cl)s1,3,-1,0,3,.,.,
CN(CCc1ccccn1)Cc1ccccc1F,79*,0,0,-1,2,19,

# High-throughput results deposited in PubChem BioAssay by The Scripps Research Institute Molecular Screening Center.
